Assay results from PubChem BioAssay AID1259376 (The Scripps Research Institute Molecular Screening Center, 2018).
The whole screen tested about 4,700 compounds, of which about 360 (7.7%) were called active. Only a sample is shown. A number with no mark means an inactive call.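 The calls were made as follows: active = inhibition above a cutoff derived from the DMSO control wells (cut at about 30% in these data); inactive = the rest.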

Assay: AlphaScreen optical interference compounds, counter-screen for MITF inhibitor project, biochemical, triplicate (AID 1259376)
Settings: LysRS AlphaScreen counterscreen, signal interference, at 2.6 µM, active compounds read high

Compound | inhibition
CCOc1cc(CN2CCN(Cc3ccccn3)CC2)ccc1OC | 17.5%
O=C(O)C1C2C=CC(O2)C1C(=O)Nc1nccs1 (centres undefined) | 13.2%
CCN(CC(=O)NCc1ccc(Cl)cc1)Cn1nnc2ccccc21 | -7.45%
O=C(Nc1ccc2c(c1)OCO2)C(c1ccccc1)N(Cc1ccccc1)Cc1ccccc1 (centres undefined) | -2.62%
c1ccc(CCCCNc2nccc(Nc3ccncn3)n2)cc1 | 9.16%
CCCCC(=O)NCc1ccc(F)cc1 | 10.9%
O=S(=O)(c1ccc(Br)cc1Cl)N1CCN(CCc2ccncc2)CC1 | 16.2%
CC(C)CO/N=C1\C[C@@H](O)[C@@H](O)[C@@H]2[C@@H]3C(=O)N([C@@H](C)c4ccccc4)C(=O)[C@@H]3CC[C@@H]12 | -1.34%
COc1ccccc1CN1CC(C)OC(C)C1 (centres undefined) | 3.15%
O=C(O)CCCCC1SCC2NC(=O)NC21O (centres undefined) | 98.9% (active)
COc1ccc(NC(=O)c2cc3n(n2)C(C(F)(F)F)CC(c2ccc(OC)c(OC)c2)N3)cc1OC (centres undefined) | -6.86%
COc1cccc(/C=C(\C#N)c2nc3ccccc3[nH]2)c1OCc1ccc(Cl)cc1Cl | 0.18%
Cc1ccc(C)c(OCCN2CCOCC2)c1C | 17.5%
COc1cccc(CN2CCN(C(=O)c3ccccc3F)CC2)c1 | -7%
COc1cccc(CN2CCN(Cc3ccc(C(F)(F)F)cc3)CC2)c1OC | -5.41%
CN(CCc1ccccn1)CC(=O)N1CCc2ccccc21 | -7.9%
CCN(Cc1ccccc1)Cc1ccc([N+](=O)[O-])cc1 | -3.54%
CN(CCc1ccccn1)Cc1cccnc1 | 22.1%
Cn1c(=O)oc2cc(S(=O)(=O)N3CCC(C(=O)NC(C)(C)C)CC3)ccc21 | 0.26%
Cc1cc(OCCN2CCN(C)CC2)ccc1C(C)C | 4.96%
CC1CCC2C(=O)N(c3ccc(I)cc3)C(=O)C2C1 (centres undefined) | 0.06%
CCCCCOc1ccc(OC(=O)c2ccc(-c3ccc(CCC)cn3)cc2)cc1 | 9.51%
CN(C)CC(C)(C)CNCc1nnc(-c2ccccc2)o1 | -0.68%
Cc1cccc(NC(=O)CNCCN2CCCCC2)c1C | 12.4%
CCSc1ccccc1C(=O)N1CCN(c2ccc(-c3ccccn3)nn2)CC1 | 101% (active)

Compound | inhibition
CCOc1ccc(CN2CCN(C(=O)c3cccc(Cl)c3)CC2)cc1 | 0.05%
COc1cc(N2CCOCC2)ccc1Nc1cc(Nc2ccccc2-n2cccn2)c(C(F)(F)F)cn1 | 8.51%
O=C(c1ccccc1)N1CCN(C2CCCC2)CC1 | -2.61%
COc1ccc(CN2CCN(C3CCC(C)CC3)CC2)c(OC)c1OC (centres undefined) | -12.1%
c1ccc(-c2ccccc2OCCNCCN2CCOCC2)cc1 | 24.1%
CC(NCCCN1CCOCC1)C(=O)Nc1ccccc1 (centres undefined) | 12.1%
CC(c1ccccn1)N(CCN(C)C)C(=S)Nc1ccccc1F (centres undefined) | 100% (active)
CCN(C(=O)Cc1nc(N)n[nH]1)C1(C(=O)Nc2ccccc2)CCCCC1 | 100% (active)
CC(C)(C)NCC(=O)Nc1c2c(nc3ccccc13)N(Cc1ccccc1)CC2 | 15.5%
CCCS(=O)(=O)N1CCN(Cc2ccccc2Br)CC1 | 13.6%
CCN1CCN(CCOCCOc2ccc([N+](=O)[O-])cc2)CC1 | 9.29%
Cc1cccc(OCCN2CCNCC2)c1C | -1.28%
O=[N+]([O-])c1ccccc1CN1CCN(Cc2cccnc2)CC1 | 12.2%
COc1cccc(CN2CCN(CCCc3ccccc3)CC2CCO)c1 (centres undefined) | -5.46%
CC(C)(C)NCCOCCOc1ccc(Cl)c(Cl)c1 | 9.65%
Cc1cc(S(=O)(=O)Nc2ccc3c(c2)OCCO3)ccc1-n1cnnn1 | 14%
COc1cc(CN2CCN(Cc3ccccc3Cl)CC2)cc(OC)c1OC | 13%
CC(C)(C)n1nnnc1C(c1ccc2ncccc2c1)N1CCSCC1 (centres undefined) | 30.7% (active)
COc1ccc(C2C(C(C)=O)=C(C)N=C3SCC(=O)N32)c(OC)c1 (centres undefined) | -6.53%
COc1cc(CN2CCN(Cc3ccc(OC)c(OC)c3)CC2)cc(OC)c1 | 1.7%
COc1ccc2c(c1)CC(C(=O)Nc1ccc(-c3cn[nH]c3)cc1OCC(N)=O)CO2 (centres undefined) | 16.5%
CN(C)c1cccc(Nc2ccc(-c3cccc(C=O)c3)cn2)c1 | 73.1% (active)
O=C(c1cccs1)N1CCC(N2CCN(Cc3ccccc3)CC2)CC1 | -5.37%
O=S(=O)(c1ccc(F)cc1)N1CCN(Cc2ccccc2C(F)(F)F)CC1 | 12.8%
